# Results as given in PubChem BioAssay AID1063 (University of Pittsburgh Molecular Library Screening Center, 2008).
# The whole screen tested about 200,000 compounds, of which about 18,000 (9%) were called active. Rule as the data show it: active = inhibition above about 50%; inactive = the rest. This excerpt belongs to a sample that is enriched for actives.
# Test: Leishmania major promastigote growth inhibition, primary screen (AID 1063);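 also: promastigotes grown with compound for 44 hours at 28 °C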
# Details: Leishmania major promastigotes, resazurin fluorescence viability; at 10 µM; stronger effect = higher value
row,SMILES,inhibition
1,CC1=NNC(=O)C1CCC(=O)N/N=C\c1cccc(Cl)c1 (stereo not given),0.75% (inactive)
2,COc1ccc(N(CC(=O)Nc2ccc(C)cc2C)S(=O)(=O)c2ccccc2[N+](=O)[O-])c(OC)c1,9.22% (inactive)
3,CCn1c(SCc2ccc(C)cc2)nnc1-c1nn(-c2ccccc2)ccc1=O,5.13% (inactive)
4,COCCOC(=O)C1=C(C)NC(=O)NC1c1ccc(Cl)cc1 (stereo not given),-1.33% (inactive)
5,COCCn1c(C)cc(C2=NNC(=Nc3ccc(F)cc3)SC2)c1C,-1.36% (inactive)
6,CCn1cc(-c2cc(C(=O)O)on2)c(C)n1,-3.4% (inactive)
7,C=CCOc1ccc(Cl)cc1CNCCCN1CCOCC1,69.1% (active)
8,CCN(CC)C(=O)C(=O)c1cn(CC(=O)NCc2ccc3c(c2)OCO3)c2ccccc12,-5.27% (inactive)
9,Cc1c(NC(=O)C(C)OC(=O)c2cc3c4ccccc4n(C)c3s2)c(=O)n(-c2ccccc2)n1C (stereo not given),88.6% (active)
10,Cc1ccc(C(=O)OC(C)CN2CCOCC2)cc1 (stereo not given),-9.42% (inactive)
11,O=C(COC(=O)CC1CC2CCC1C2)NC(=O)NC1CCCC1 (stereo not given),-2.24% (inactive)
12,CS(=O)(=O)Nc1cccc(-c2cn3ccccc3n2)c1,-2.73% (inactive)
13,O=C(N/N=C/c1ccc2c(c1)OCO2)C(=O)N1CCCC1,-3.67% (inactive)
14,Cc1nccn1CCCNC(=O)CC1C(=O)NCCN1Cc1ccc(Cl)c(F)c1 (stereo not given),5.03% (inactive)
15,COc1ccc(C(=O)C2CCCN(Cc3cccn3-c3ccccn3)C2)c(C)c1 (stereo not given),99.8% (active)
16,Cc1ccsc1C1C(C#N)=C(N)OC2=C1C(=O)CC(C)C2 (stereo not given),5.83% (inactive)
17,CC[N+]1(CC)CC2=Cc3ccccc3CC2C1 (stereo not given),-4.49% (inactive)
18,COC(=O)c1nn(-c2cccc(Cl)c2)ccc1=O,-3.04% (inactive)
19,O=C(c1ccccc1)N1CCN(C(=O)N2CCCCC2)CC1,27.4% (inactive)
20,CC1CCCN(C(C(=O)Nc2ccc(C(C)C)cc2)c2ccc3c(c2)OCO3)C1 (stereo not given),26.3% (inactive)
21,O=C(/C=C/c1cn(-c2ccccc2)nc1-c1ccc2c(c1)OCCO2)NCCCN1CCOCC1,41.1% (inactive)
22,CC(=O)Nc1cccc(/C(C)=N/NC(=O)c2c(-c3ccccc3Cl)noc2C)c1,3.3% (inactive)
23,CC(C)CNC(=O)/C=C/C(=O)O,1.32% (inactive)
24,Cc1ccc(C2=NN(C(=O)COc3ncnc4ccccc34)C(c3ccco3)C2)cc1 (stereo not given),-5.8% (inactive)

row,SMILES,inhibition
1,CCC(C)(C)n1nnnc1C(c1cccs1)N1CCN(c2nc3ccccc3s2)CC1 (stereo not given),81.4% (active)
2,COc1cc(OC)cc(-c2nc(=S)n3ccsc3n2)c1,-3.3% (inactive)
3,CC(=O)n1cc([C@@H]2C=C(C(=O)N3CCN(Cc4ccc5c(c4)OCO5)CC3)O[C@H](OCc3ccc(CO)cc3)C2)c2ccccc21,78.9% (active)
4,O=C(CSc1nnnn1-c1ccc(O)cc1)N1N=C(c2ccc3ccccc3c2)CC1c1ccccc1 (stereo not given),99.8% (active)
5,Cc1cccc(C2c3[nH]c4ccccc4c3CCN2C(=O)c2cc(-c3cccn3C)n[nH]2)n1 (stereo not given),70.9% (active)
6,Cc1c(C(=O)CN2CCOCC2)[nH]c2ccccc12,-3.24% (inactive)
7,COc1ccccc1CNC(=O)C1Cc2ccccc2C(=O)O1 (stereo not given),-1.31% (inactive)
8,NC(=O)c1ccc(N2CCOCC2)nc1,2.59% (inactive)
9,CN(Cc1ccc2nsnc2c1)Cc1nc(Cc2cccc(F)c2)no1,-4.63% (inactive)
10,O=C(COC(=O)c1cc(S(=O)(=O)N2CCCCC2)ccc1Cl)NCc1ccco1,7.75% (inactive)
11,O=C(CCN1CCN(C/C=C/c2ccccc2)CC1)Nc1cccc(F)c1,90.8% (active)
12,CCCCCOc1ccc(CSC2=NCCN2)cc1[N+](=O)[O-],88.3% (active)
13,CN1CCN(c2nc(Nc3ccc(O)cc3)nc3ccccc23)CC1,99.9% (active)
14,CC(C)=C1SC(N2CCN(c3cccc(C)c3)CC2)=NC1=O,1.42% (inactive)
15,CCn1cc(C(=O)Nc2cc(C)ccc2C)c(=O)c2ccc(C)nc21,1.39% (inactive)
16,Cc1cc(Oc2ccccc2)nc(N2CCOCC2)n1,-4.03% (inactive)
17,O=C(NC1CCCC1)C(c1ccc(N2CCOCC2)cc1)N(C(=O)c1ccco1)c1ccccc1F (stereo not given),3.7% (inactive)
18,O=C(CC(=O)Nc1ccc(Cl)c(Cl)c1)N/N=C/c1ccc(O)cc1,59.3% (active)
19,C=CCNc1nnc(C)c2ccccc12,8% (inactive)
20,C/C(CC(=O)Nc1cccc(C(F)(F)F)c1)=N\NC(=O)C(=O)NCC(C)C,-8.72% (inactive)
21,COc1ccc(C(=O)NC2CCN(C(=S)Nc3ccccc3)CC2)cc1,-5.57% (inactive)
22,Cn1cc(CN2CCC(C(O)CCc3ccccc3)CC2)c(-c2ccccc2F)n1 (stereo not given),-2.53% (inactive)
23,Cc1ccc(C(NC(=O)N2CCCC2)C(Cl)(Cl)Cl)cc1F (stereo not given),-2.3% (inactive)
24,CCOc1ccc(C(=O)NC2CCN(C(=O)Nc3ccccc3OC)CC2)cc1,-1.82% (inactive)

row,SMILES,inhibition
1,CCCCn1c(=S)[nH]c2cc(S(=O)(=O)N3CCCCC3)ccc21,96.4% (active)
2,COc1cccc(NCCC(=O)c2cccc([N+](=O)[O-])c2)c1,85% (active)
3,COc1ccc(COC(=O)c2n[nH]c3ccccc23)cc1F,97.5% (active)
4,N#C/C(=C1\CCCN1)c1nc(-c2ccccc2)cs1,4.05% (inactive)
5,COc1cc(C(=O)N[C@@H](C)C(=O)NCc2ccco2)cc(OC)c1OC,-6.03% (inactive)
6,N/C(=N\OC(=O)N1c2ccccc2Sc2ccccc21)c1ccc(Br)cc1,26% (inactive)
7,Cc1cccc(N2CCN(C(c3ccc(N(C)C)cc3)c3nnnn3C(C)(C)C)CC2)c1C (stereo not given),11.3% (inactive)
8,COC(=O)c1cn(-c2ccccc2)nc1-c1cccnc1,1.77% (inactive)
9,CN(C)NC(=O)C(NC(=O)c1ccc(N)cc1)C12CC3CC(CC(C3)C1)C2 (stereo not given),3.34% (inactive)
10,COc1ccc(OC)c(C(=O)c2ccc(C(=O)N3CCN(Cc4csc(C)n4)CC3)cc2)c1,-0.79% (inactive)
11,O=C(c1ccc(F)cc1)N1CCC(n2nnc3ccccc32)CC1,1.08% (inactive)
12,Cc1cc2cc(CN(Cc3cccs3)Cc3nnnn3CC3CCCO3)c(=O)[nH]c2cc1C (stereo not given),21.2% (inactive)
13,CC(=O)Nc1ccc(CN2CCN(Cc3ccc(F)c(F)c3)C(CCO)C2)cc1 (stereo not given),6.71% (inactive)
14,S=C(NN=C1CCN(Cc2ccccc2)CC1)NC1CCCCC1,-4.71% (inactive)
15,Cc1ccc(NC(=O)CSc2nnc(CNC(=O)c3ccccc3F)o2)cc1,-3.87% (inactive)
16,COc1ccccc1-c1nnc(NC(=O)c2cccc(N3C(=O)CCC3=O)c2)o1,-4.87% (inactive)
17,Cc1ccnc(NC(=O)CCC(=O)N(CC(=O)NCCc2ccccc2)Cc2cccs2)c1,-4.68% (inactive)
18,O=C(O)c1cccc(S(=O)(=O)Nc2ccc(O)cc2Sc2nc3ccccc3s2)c1,3.69% (inactive)
19,COc1ccc(OC)c(S(=O)(=O)NCCC(C)C)c1,-7.99% (inactive)
20,Cc1nnsc1C(=O)N/N=C/c1cccc(C(F)(F)F)c1,12.3% (inactive)
21,COc1ccc(OCC(=O)NNC(=O)c2cccc(C)c2)cc1,-6.27% (inactive)
22,CCc1ccc(-n2c(SCc3cc(=O)n4cc(Br)ccc4n3)nc3[nH]ncc3c2=O)cc1,56.9% (active)
23,CC(=O)NC1C(Oc2ccc(C)cc2)OC2COC(c3ccco3)OC2C1O (stereo not given),54.2% (active)
24,COc1ccc(-c2n[nH]c(C)c2-c2ccc(OC)c(OC)c2)c(O)c1,4.64% (inactive)

row,SMILES,inhibition
1,CCN(C(=O)CSc1nc2ccccc2n1CC)C1CCS(=O)(=O)C1 (stereo not given),-3.23% (inactive)
2,CCOc1cc(C2C(C(=O)OC(C)C)=C(C)NC3=C2C(=O)CCC3)cc([N+](=O)[O-])c1O (stereo not given),8.32% (inactive)
3,COc1ccc(C(=O)Nc2nc(-c3ccc(S(=O)(=O)N4CCOCC4)cc3)cs2)cc1,80.4% (active)
4,O=S(=O)(c1ccc2c(c1)OCCO2)N1CCc2ccccc21,-6.88% (inactive)
5,COc1ccc(C)cc1S(=O)(=O)N(CC(=O)Nc1cccc([N+](=O)[O-])c1)c1ccc(C)cc1,30.9% (inactive)
6,Cc1nn(Cc2ccc(Cl)cc2)c(Cl)c1/C=N/NC(=O)CNc1ccccc1F,8.05% (inactive)
7,C[C@H](NC(=O)c1ccccc1Cl)C(=O)OCCOc1cccc(Cl)c1,-6.25% (inactive)
8,CCOC(=O)N1CCN(C(=O)c2ccccc2N(Cc2ccccc2)S(=O)(=O)c2ccc(OC)cc2)CC1,43.4% (inactive)
9,CN1CCN(C(c2cc3cc4c(cc3[nH]c2=O)OCCO4)c2nnnn2C2CCCC2)CC1 (stereo not given),-6.88% (inactive)
10,COc1cccc(OC)c1C(=O)NC(=S)Nc1ccc(N2CCOCC2)c(Cl)c1,21.4% (inactive)
11,CC(C)OC(=O)CN1CCN(c2ccc(Cl)cc2)CC1,-1.87% (inactive)
12,CN(C)CCNC(CC(=O)Nc1ccc(Cl)c(Cl)c1)C(=O)O (stereo not given),-6.23% (inactive)
13,COc1ccc(C(=O)Nc2ncc3c(n2)-c2ccccc2CC3)cc1,33.3% (inactive)
14,N/C(=N\OC(=O)c1ccc([N+](=O)[O-])cc1)c1ccccn1,1.71% (inactive)
15,Cn1ncc(N2CCN(S(=O)(=O)c3ccc(Br)cc3)CC2)c(Cl)c1=O,39.2% (inactive)
16,COC(=O)c1ccc(CSc2nnc(N)s2)o1,-5.93% (inactive)
17,CCCC(=O)N1CCc2[nH]c3ccccc3c2C1,-2.11% (inactive)
18,NC(=O)C1CCN(C(=O)COc2cccc3cccnc23)CC1,-6.58% (inactive)
19,O=C(CN1CCOCC1)Nc1c(Cl)cc(Cl)cc1Cl,-3.49% (inactive)
20,O=c1c(Cl)c(NC2CC2)cnn1-c1ccccc1,-1.71% (inactive)
21,COc1cccc(/C=N/NC(=O)c2[nH]nc3c2CCc2ccccc2-3)c1O,98% (active)
22,Cc1ccnc(SCCn2c(N(C)Cc3ccccc3)nc3c2c(=O)n(C)c(=O)n3C)n1,34.8% (inactive)
23,COCCn1c(Cc2cccn2C)nnc1SCC(=O)Nc1nccs1,1.7% (inactive)
